# From PubChem
# Compounds with a hit are over-represented: about 18% of the library has one in this group of screens.
# DT40 TDP1 CPT – growth inhibition of DT40 Tdp1-/-;hTDP1 cells with camptothecin (screen for TDP1 inhibitors). chicken DT40 Tdp1-/-;hTDP1 cells + 20 nM CPT, ATP luminescence, 48 h. Potency, µM (doses to about 46.2 µM), without a hit: at the highest dose activity change, negative = growth inhibition, actives largely listed as inhibitors. actives 12% (n = 420,000). AID 686979; note: potency is the fitted concentration of half-maximal effect; nearly all actives have a fitted effect of over 55% in size
#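 Chicken DT40 Tdp1-/- cells stably complemented with human TDP1 were seeded at 400 cells/well in medium containing 20 nM camptothecin, exposed to pin-transferred compounds, and grown at 37 °C for at least 48 hr. Viability was read as ATP luminescence.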
# IL-1B inflam inh – inflammasome signaling inhibition, IL-1 beta readout; THP-1 LPS/ATP IL-1B secretion, AlphaLISA, 16 h; hits give low values; activity change, % at 57.5 µM; actives 4.7% (n = 360,000); AID 743279; in the data active = activity change below about -50%; inconclusive = mostly about -30% to -49%
#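 THP-1 cells pretreated 1 hr with compounds (up to 57.5 uM final), then stimulated with LPS (250 ng/mL final) plus ATP (1.25 mM final); secreted IL-1B measured by AlphaLISA after 16 hr, decreased signal indicating inhibition.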
# Six1-Eya2 blk – inhibitors of human Six1/Eya2 interaction. Q15475+O00167. AlphaScreen GST-Six1/His-Eya2 binding, biochemical; hits give low values. activity change, % (test concentration not listed). actives 0.56% (n = 360,000). AID 651725; in the data active = activity change below about -65%; inconclusive = mostly about -30% to -63%
#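 AlphaScreen luminescence read after one hour at 37 °C in darkness. Pin-transferred compounds met GST-Six1 and His-Eya2 protein (5X stock 250 nM/500 nM) plus glutathione donor and Ni-chelate acceptor beads (5X, 50 ug/mL).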
# TDP1 block – TDP1 (human) enzyme inhibition | actives 0.28% (n = 350,000) | Q9NUW8 | Potency, µM (doses to about 130 µM), inactives show at the top dose activity change, negative = inhibition, usual class: inhibitors | recombinant TDP1, AlphaScreen DNA substrate cleavage | AID 485290; note: potency is the fitted concentration of half-maximal effect; nearly all actives have a fitted effect of over 40% in size
# Target sequence (Q9NUW8 whole entry, looked up): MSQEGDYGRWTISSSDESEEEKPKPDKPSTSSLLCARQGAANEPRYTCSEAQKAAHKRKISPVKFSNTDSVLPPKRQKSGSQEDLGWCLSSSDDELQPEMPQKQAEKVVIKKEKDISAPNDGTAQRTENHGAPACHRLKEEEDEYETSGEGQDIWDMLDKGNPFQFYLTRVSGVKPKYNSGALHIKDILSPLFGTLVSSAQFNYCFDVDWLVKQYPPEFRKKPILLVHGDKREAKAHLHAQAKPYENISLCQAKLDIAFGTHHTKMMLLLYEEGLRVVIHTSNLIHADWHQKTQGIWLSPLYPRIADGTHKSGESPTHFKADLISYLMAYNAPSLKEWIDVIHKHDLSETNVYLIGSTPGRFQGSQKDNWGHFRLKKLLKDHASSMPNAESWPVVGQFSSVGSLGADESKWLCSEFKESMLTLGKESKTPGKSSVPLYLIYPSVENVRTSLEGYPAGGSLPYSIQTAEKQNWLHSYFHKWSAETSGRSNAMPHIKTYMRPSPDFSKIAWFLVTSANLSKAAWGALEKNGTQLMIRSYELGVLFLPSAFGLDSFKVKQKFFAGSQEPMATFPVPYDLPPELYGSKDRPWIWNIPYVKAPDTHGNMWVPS
#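 Recombinant human Tdp1 (E. coli-expressed, 1 nM final) preincubated with compounds 15 min at room temperature, then 5'-biotin/3'-phosphotyrosine-FITC DNA substrate (15 nM final) added for 5 min. AlphaScreen beads (10 ug/ml final) added 10 min; cleavage lowers signal.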
# TDP1 cell noCPT – qHTS for Inhibitors of human tyrosyl-DNA phosphodiesterase 1 (TDP1): qHTS in cells in absence of CPT; Potency, µM (doses to about 46.2 µM), for the others: at the top dose activity change, negative = growth inhibition, hits mostly inhibitors; AID 686978, 2013; actives 15% (n = 420,000); DT40 Tdp1-/- hTDP1 cells, no CPT, ATP luminescence, 48 h; note: potency is the fitted concentration of half-maximal effect; nearly all actives have a fitted effect of over 55% in size
#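 Luminescent ATP content (CellTiter-Glo) served as the growth readout. Knockout chicken DT40 cells expressing human TDP1 were exposed to compounds without camptothecin for a minimum 48 hr at 37 °C.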
# CtBP-E1A blk – blocks the CtBP interaction with E1A | activity change, % (concentration not given with the values) | actives 0.49% (n = 340,000) | AID 651724 | AlphaScreen GST-E1A/His-CtBP binding, 1536-well; hits give low values; in the data active = activity change below about -65%; inconclusive = mostly about -30% to -63%
#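 GST-E1A and His-tagged CtBP (125 nM each as 5X stock) were preincubated with pin-transferred compound for 2 h at 37 °C in the dark, then glutathione donor and nickel acceptor beads were added for 1 h before AlphaScreen reading.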
# * marks the source's active call; other numbers are inactive results; ? = inconclusive; . = no result given; [ ] = remark or other dose. Unless noted, calls come from the whole dose curve; as a rule, active = well fitted curve in the direction sought with a large enough effect; inconclusive = small, poorly fitted or top-dose-only effect, or another doubt; inactive = no such curve, though single readings can be large; an effect the other way counts as inactive or inconclusive. % is set by controls: 0 for no effect and ±100 for the full control effect.
SMILES,DT40 TDP1 CPT,IL-1B inflam inh,Six1-Eya2 blk,TDP1 block,TDP1 cell noCPT,CtBP-E1A blk
O=C1OCC/C1=C\c1ccc2c(c1)OCO2,9.2%,-8.3,6.9,-5.1%,-24.8%,3.4
CCOC(=O)N1CCC(NC(=O)c2cc(COc3ccc(F)cc3Cl)on2)CC1,-15.4%,0.0,-1.7,3.0%,-9.6%,9.4
N#Cc1cc2c(nc1SCC(=O)Nc1sc3c(c1C#N)CCC3)CCCC2,?,-60.1*,2.1,-2.0%,11.6µM*,-1.2
CCOc1ccc(C2C(C(=O)OC)=CN(C(C)c3ccccc3)C=C2C(=O)OC)cc1 (stereo not drawn),?,-8.7,38.2,.,20.6µM*,.
COc1ccc(C(CC(=O)Nc2cc(OC)c(OC)c(OC)c2)N2Cc3ccccc3C2=O)cc1 (stereo not drawn),23.1µM*,.,.,8.5%,23.1µM*,.
COc1cc2c(cc1OC)[C@@H]1Cc3ccc(OC)c(OC)c3CN1CC2,3.3%,29.9,3.1,.,?,0.6
N#C/C(C(=O)Oc1ccccc1)=C1\C=Cc2ccccc2N1,-17.4%,-1.6,24.8,3.8%,-5.0%,18.5
COc1cc(/C=N/NC2=NC(C)(C)Cc3ccccc32)cc(OC)c1OC,?,-6.6,-3.9,3.0%,20.6µM*,-9.0
CC(=O)Nc1ccc(OCCOc2ccc(/C=C3/C(=N)N4C=CSC4=NC3=O)cc2)cc1,20.6µM*,53.6,-4.5,-5.4%,10.3µM*,-2.0
Cc1cccc(CS(=O)(=O)Cc2ccc(C(=O)NCc3ccc(Cl)cc3)o2)c1,16.4µM*,.,.,2.8%,23.1µM*,.
Cc1ccc(-c2nc(=Nc3c(C)cc(C)cc3C)sn2-c2ccccc2)cc1,5.01µM*,.,.,5.3%,2.24µM*,.
Cc1ccc(-c2cc(C(=O)Nc3c(C)n(C)n(-c4ccccc4)c3=O)c3ccccc3n2)cc1,?,-5.4,-6.8,-0.3%,?,-5.1
CCN(c1ccccc1)S(=O)(=O)c1ccc(OC)c(NC(=O)CNC)c1,5.4%,0.0,7.1,.,-27.2%,0.9
O=C(N/N=C\c1ccccc1OCc1ccccc1)c1ccco1,-18.4%,-3.0,?,-3.4%,-20.4%,?
Cn1c(NC(=O)C[n+]2cc(-c3ccc(F)cc3)n3c2CCC3)cc(=O)n(C)c1=O,0.4%,-0.5,5.7,2.7%,?,1.9
CCOc1ccc(C(=O)Nc2cc(NC(=O)c3ccc(OCC)c(Cl)c3)cc(C(=O)O)c2)cc1Cl,2.06µM*,22.2,-17.0,.,-16.8%,-7.6
COC(=O)N1CCC[C@@]2(CCN(C(=O)Nc3cccc(F)c3)C2)C1,-5.0%,.,.,.,-3.1%,.
COc1ccc(-c2c3c(=O)n(C)c(=O)n(C)c3cn2-c2cccc(N)c2)cc1,?,.,.,7.4%,23.1µM*,.
CCc1nc2ccc(C(=O)Nc3cccc(OC)c3)cn2c1N(CC)Cc1cccc(Br)c1,18.4µM*,-56.6*,-12.5,.,?,-6.7
COc1ccc(/C=C2\C(=O)NC(=S)N2C(=O)c2ccc(F)cc2)cc1,23.1µM*,11.6,-0.5,20µM*,18.4µM*,18.2
CCOc1ccc(S(=O)(=O)Nc2cccc(-c3ccc(N4CCCCCC4)nn3)c2)cc1,?,-22.1,-7.0,2.1%,?,-8.5
CCOC(=O)C1=C(COC(=O)CCOc2cccc(C)c2)NC(=O)NC1C (stereo not drawn),?,1.2,8.0,6.8%[0.505 µM],?,-10.0
Cc1cc(C)n(-c2nc3ccccc3s2)n1,-7.1%,0.0,26.4,-3.0%,32.4%,0.0
COc1ccc(NC(=O)c2ccc(-c3c(C)noc3C)c3ccoc23)cc1,?,0.0,-25.7,.,?,?
COc1ccc(S(=O)(=O)N2CCc3ccccc32)cc1C(=O)Nc1ccc(C(N)=O)cc1,23.1µM*,0.0,-10.3,-12.2%,?,-2.7
SMILES,DT40 TDP1 CPT,IL-1B inflam inh,Six1-Eya2 blk,TDP1 block,TDP1 cell noCPT,CtBP-E1A blk
CC(=O)NCCNC(=O)CCCc1nnc2n(CC(C)C)c(=O)c3sccc3n12,-2.7%,.,.,2.6%,-21.5%,.
CCN(CC)S(=O)(=O)c1ccc(N2CCOCC2)c(NC(=O)c2c3c(nc4ccccc24)CCC3)c1,14.6µM*,6.4,-1.7,-9.4%,14.6µM*,-3.3
CC(C)(C)c1ccc(C(=O)Nc2cccc(S(=O)(=O)NC3=NCCC3)c2)cc1,?,?,-17.2,-0.1%,11.6µM*,-23.1
CCN(C(=O)c1nn(-c2ccc(OC)c(Cl)c2)c(=O)c2c1c1ccccc1n2C)c1cc(OC)ccc1OC,?,.,.,7.0%,14.6µM*,.
COC(=O)[C@@]1(Cc2ccc(OC)cc2)[C@@H]2C(=CC(=O)[C@H]2CC(=O)C(=O)N(C)C)CN1C(=O)c1ccccc1,-96.2%,-75.9*,-5.7,-3.9%,16.4µM*,.
Cc1ccc(-c2noc(C3CCCN(C(=O)c4ccc(C(C)(C)C)cc4)C3)n2)o1 (stereo not drawn),?,-28.1,-12.2,.,18.4µM*,-13.3
Cc1c(NC(=S)N/N=C/c2cc([N+](=O)[O-])ccc2O)c(=O)n(-c2ccccc2)n1C,-29.1%,16.2,-88.2*,9.4%,?,.
COc1ccc(NC(=O)c2cccc3c(Br)cccc23)cc1,?,20.4,0.1,.,?,.
COc1ccc(C)cc1/C=C/C(=O)N1CCN(S(=O)(=O)c2cccs2)CC1,20.6µM*,-9.5,-8.3,.,?,-2.3
COc1ccc(N=c2sc3ccccc3n2C)cc1,-13.2%,0.0,-2.9,5.1%,-16.0%,17.1
CC(C)CC(NC(N)=O)C(=O)NCc1ccc(Cl)cc1 (stereo not drawn),-8.3%,-1.9,3.0,0.0%,0.7%,0.2
COCC(=O)Nc1ccc(OCc2ccccc2)cc1,-16.9%,4.3,-2.9,0.0%,-18.3%,-4.4
CN(C)CCCNc1nc(-c2ccccc2)nc2ccccc12,27.3%,?,1.4,3.5%,-15.5%,1.5
Cc1ccc(CNC(=O)C2CCCN(c3ncnc4onc(-c5ccc(F)cc5)c34)C2)cc1 (stereo not drawn),?,.,.,-3.2%,18.4µM*,.
COc1cc(C(=O)NNC(=O)c2cc(-c3ccccc3)n[nH]2)cc(OC)c1C,0.2%,-63.9*,-15.9,-4.3%,-15.1%,-5.8
Nc1ccc2nc(-c3ccc(N)c(Cl)c3)[nH]c2c1,6.51µM*,?,-15.6,.,8.2µM*,-17.8
CNC(=S)N/N=C(\C)c1ccc(Cl)s1,2.91µM*,2.7,-12.2,-5.4%,4.61µM*,-3.3
Nc1c(Cl)cc(C2=NCCn3nc4ccccc4c32)cc1Cl,23.1µM*,-15.1,-2.8,3.0%,?,.
O=C(/C=C/c1ccc2c(c1)OCO2)c1ccco1,-19.0%,-96.3*,5.3,-2.6%,-27.5%,-7.5
